# Bioassay records deposited in PubChem BioAssay by National Center for Advancing Translational Sciences (NCATS).
# The list is not random: actives were taken first. Their share in the collection is about 21%.
# HCV inhibitor = blocks hepatitis C virus; Huh7.5.1 HCVcc-Cre infection, luciferase reporter, 44 h; Potency, µM (highest dose often 41.8 µM), inactives show top-dose activity change, negative = inhibition, actives largely listed as inhibitors; actives 3.4% (n = 340,000); AID 651820; also: potency is read from the fitted curve at half-maximal effect; % is scaled to controls: 0 for no effect and ±100 for the full control effect
#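 Infectious HCV cell culture screen: compound-treated cells (1,000/well, pre-plated 4 h) are infected with HCVcc-Cre at roughly 0.5 moi and grown 44 h. Infection is quantified by luciferase signal after 15 min substrate incubation at room temperature.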
# Pf growth 48h = inhibits P. falciparum growth in the first generation, 48 h. P. falciparum luciferase growth in erythrocytes, 48 h. actives 5.9% (n = 310,000). Potency, µM (series often up to 28.7 µM), without a hit: at the top dose activity change, negative = inhibition, usual class: inhibitors. AID 504832; also: potency is read from the fitted curve at half-maximal effect; % is scaled to controls: 0 for no effect and ±100 for the full control effect
#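 Growth was read as firefly luciferase luminescence after a 48 h, 37 C, 5% CO2 exposure of compounds to reporter-bearing P. falciparum cultures (0.1% parasitemia, 2% hematocrit final) in Albumax-supplemented RPMI 1640.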
# Cycloheximide cs = counter-screen for Shiga toxin inhibitors: cycloheximide protein synthesis inhibition; cell reporter, cycloheximide protein synthesis inhibition counterscreen; actives 12% (n = 300,000); max response, %; in the data active = max response mostly above about 13%, no sharp cut-off; inactive = mostly below about 14%; also: read at 38.3 µM for the half of the compounds with a filed dose; 0% is about no effect
# Pf growth 96h = P. falciparum growth inhibition at 96 hour, primary screen for plastid delayed-death inhibitors; P. falciparum luciferase reporter growth, 96 h; Potency, µM (titrated, usually from 28.7 µM), inactives show at the top dose activity change, negative = inhibition, actives largely listed as inhibitors; actives 6.9% (n = 320,000); also: potency is read from the fitted curve at half-maximal effect; % is scaled to controls: 0 for no effect and ±100 for the full control effect
#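 Luminescence readout: decreased luciferase signal marks inhibited growth of reporter-expressing P. falciparum in infected red cells (2% hematocrit, 0.05% parasitemia final), exposed to compound two generations (96 h, 37 C, 5% CO2).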
# HCMV antiviral = blocks human cytomegalovirus replication; HFF cells, HCMV-luciferase reporter, 72 h; stronger effect = lower value; AID 1259415; activity change, negative = inhibition, % at 57.5 µM; actives 4.5% (n = 410,000); in the data active = activity change below about -60%; inconclusive = no clear call, values can overlap the other calls; inactive = above about -39%; also: % is scaled to controls: 0 for no effect and ±100 for the full control effect
#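 Steps: HFFs plated, 16 h 37C; compounds added; HCMV-luciferase added to MOI 1 PFU/cell; 72 h 37C; OneGlo reagent, 5 min room temperature; luminescence read, normalized to controls.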
# Shiga toxin inh = Shiga toxin inhibition; Vero cells, Shiga toxin protein synthesis inhibition reporter; actives 9.2% (n = 290,000); inhibition, % at 38.7 µM; in the data active = inhibition mostly above about 28%, no sharp cut-off; inactive = mostly below about 43%; also: 0% is about no effect
# Active calls of the source: *; ? = inconclusive; . = no result given. Unless noted, calls follow the shape of the dose curve; as a rule, active = well fitted inhibition curve with a large enough effect; inconclusive = small, poorly fitted or top-dose-only effect, or another doubt; inactive = no such curve, though single readings can be large or run the other way.
SMILES,HCV inhibitor,Pf growth 48h,Cycloheximide cs,Pf growth 96h,HCMV antiviral,Shiga toxin inh
CC1CSc2nc3sc4c(c3c(=O)n21)CCCC4 (stereo not drawn),-23%,7%,22*,23%,-2,26
CC1=CC(=Nc2c(C)n(C)n(-c3ccccc3)c2=O)C=CC1=O,.,?,7,?,.,12
COc1cccc(C(=O)OCCN(C)C(C)(C)C)c1,.,.,-6,8.3µM*,.,-4
C=CCc1c(C)[nH]c2ccc(C)cc2c1=O,-5%,1.5µM*,31*,.,-2,70*
O=C(NC1CCc2ccccc21)c1cc(COc2ccc(F)cc2Cl)on1 (stereo not drawn),7%,-3%,1,-14%,-20,40
CC1CCCCN1CCCNC(=O)c1ccc2c(c1)NC(=O)CN2C (stereo not drawn),.,.,.,.,5,.
COc1cc([C@H]2Oc3c(OC)cc(CCCO[C@@H]4O[C@H](CO)[C@@H](O)[C@H](O)[C@H]4O)cc3[C@@H]2CO)ccc1O,2%,13%,.,13%,18,.
O=C(CSc1nnc(Cn2nnc3ccccc32)o1)N(Cc1ccc(F)cc1)c1ccccc1,1.6µM*,?,-3,-29%,-100*,-22
CCOC(=O)C1=C(C)N(c2ccccc2)C(=O)/C1=C\c1cccs1,?,-25%,-2,25%,-24,2
Cn1ccnc1-c1nc2ccccc2[nH]c1=O,13%,-1%,-2,0%,13,-3
COc1ccccc1C(=O)NC(=S)Nc1ccc(Cc2ccncc2)cc1,?,?,20*,3%,-76*,42*
COc1cccc(C(=O)c2cc3cc(Cl)ccc3[nH]2)c1,-22%,121%,38*,?,65,42*
COc1ccc(C)cc1NC(=O)c1nnn(Cc2cc(C)ccc2C)c1N,?,.,5,5.2µM*,-22,16
CCOC(=O)C1=CN(Cc2cccc(F)c2)S(=O)(=O)N(C)C1c1ccc2ccccc2c1 (stereo not drawn),11µM*,.,.,.,-26,.
C/C(=N/NC(=O)CNc1ccc(Cl)cc1C)c1ccc(C)cc1,5%,22%,-5,?,-11,-13
Cc1c(CNCCc2ccc(Cl)cc2)c(C(=O)O)c(C)n1-c1ccccc1,18%,12%,-2,12µM*,58,26
OCCN(CCO)c1cc2c3ccccc3ccc2c2ccccc12,?,.,.,.,-22,.
NC(=O)Cn1nc(-c2ccccc2)nc1-c1ccccc1,8%,.,.,.,-4,.
COc1ccc(CC(=O)Nc2ccc(S(=O)(=O)N3CCC(C)CC3)cc2)c(OC)c1,?,?,.,?,-32,.
CC(C)(c1ccccc1)c1ccc(OCC(O)CN2CCCC2)cc1 (stereo not drawn),?,13µM*,-8,-31%,-32,-12
COc1cc2c(c(OC)c1O)-c1ccc(OC)c(=O)cc1C(NC(=O)C(F)(F)F)CC2 (stereo not drawn),-10%,.,.,.,-90*,.
CCn1cc(C=C2C(=O)NC(=O)NC2=O)c2ccccc21,?,-7%,2,11%,17,9
Cc1nn(-c2ccccc2)c(N)c1N=Nc1ccccc1,?,167%,74*,1%,46,77*
CC(=O)n1cc(/C=N/NC(=O)c2ccccc2O)c2ccccc21,-5%,48%,26*,-3%,19,66*
COc1ccc(-c2cc(C(=O)NNC(=O)c3csc(N4CCOCC4)n3)c3ccccc3n2)cc1OC,10µM*,?,.,13µM*,-12,.
SMILES,HCV inhibitor,Pf growth 48h,Cycloheximide cs,Pf growth 96h,HCMV antiviral,Shiga toxin inh
CCOC(=O)C1CCN(C(=O)CCCCn2c(=O)[nH]c3ccccc3c2=O)CC1,-10%,-30%,-3,67%,-79*,-18
Cc1cc(OCC(=O)N2CCCC2)cc(C)c1Cl,?,32%,9.4*,-30%,40,-2
CN1Cc2sc(NC(=S)NC(=O)c3ccccc3)c(C#N)c2CC1(C)C,?,-21%,47*,-51%,-76*,56
CC(NC(=O)Cc1ccccc1F)c1ccc(F)cc1 (stereo not drawn),4%,20%,9,12%,?,13
COc1ccc(Nc2cc(C)nc3ccccc23)cc1,?,-5%,-2,39%,?,-11
N#CC1=C(N)C2=C(N3CCCCC3)CCCC2C1(C#N)C#N (stereo not drawn),-8%,5%,0,12µM*,.,21
COc1ccccc1NC(=O)c1ccc2c(c1)N(CC#N)C(=O)C(C)(C)O2,?,-23%,5,12µM*,?,-4
CC(C)CCNCC(O)CON=C1c2ccccc2-c2ccccc21 (stereo not drawn),8.9µM*,?,-7,?,-72*,-6
CCOc1cc(/C=N\NC(=O)c2ccc(NC(=O)C(C)(C)C)cc2)ccc1OC(=O)c1cccc(C)c1,3.2µM*,?,-1,?,-11,-20
COc1cc(C(=O)NC(=S)Nc2ccc(Cc3ccncc3)cc2)cc(OC)c1OC,?,10µM*,-3,40%,-24,-10
CCOC(=O)c1ccc(NC(=S)NNC(=O)COC)cc1,0%,-4%,-1,?,19,-7
Cc1ccc2nc(SCC(=O)NCc3ccc(S(N)(=O)=O)cc3)[nH]c2c1,-8%,0%,1,13%,11,-12
CCOC(=O)C1=CCC(c2ccccc2)N(S(=O)(=O)c2ccc(C)cc2)[C@H]1CC (stereo partly drawn),.,.,.,.,13,.
CNC(=S)N1CCN(c2nc(-c3ccc(F)cc3)cs2)CC1,?,6%,13*,17%,?,20
Clc1ccc2nc(-c3ccncc3)cc(-c3ccccc3)c2c1,-11%,9%,-1,?,-10,2
COc1ccccc1C(=O)Nc1ccc2c(c1)C(=O)NC2=O,19%,27%,28*,?,-2,22*
Cc1ccc(-c2nn3c(C)nnc3s2)cc1NCc1c(F)cccc1Cl,?,?,-3,1%,-76*,-9
COc1ccc(/C(C)=N/NC(=O)c2ccccc2OCc2ccccc2)c(OC)c1,-11%,?,33*,19%,-33,165*
CS(=O)(=O)Nc1cccc(Nc2nccc3[nH]c(-c4cccc(C(F)(F)F)c4)cc23)c1,.,.,.,.,-7,.
Cc1c(C(=O)COC(C)(C)C)[nH]c2ccccc12,-7%,2%,20*,3%,-21,25
CCC(=O)NC(=S)Nc1cccc(C(C)=O)c1,14%,2%,1,37%,-6,-3
